From ChEMBL document CHEMBL3988442, “University of Dundee, Small-Polar-MMV Screening Library” (2021)
For some of these results: Measured potencies and affinities stand elsewhere.

Tests used:
Parameters in all cases: scale not given: direction of the effect not stated beside the values
[1] = molecular target: Protein translocase subunit SecA (Escherichia coli (strain K12)) (UniProt P10408); assay: Assay to Identify E. coli SecA ATPase Inhibitors; type: functional; details: 30 µM
[2] = molecular target: T1, Ubiquitin-activating enzyme e1, putative (Leishmania donovani (strain BPK282A1)) (UniProt E9BSI1); assay: Leishmania donovani Ubiquitin Activating Enzyme (LdE1); type: functional; details: 30 µM
T1 sequence (whole entry): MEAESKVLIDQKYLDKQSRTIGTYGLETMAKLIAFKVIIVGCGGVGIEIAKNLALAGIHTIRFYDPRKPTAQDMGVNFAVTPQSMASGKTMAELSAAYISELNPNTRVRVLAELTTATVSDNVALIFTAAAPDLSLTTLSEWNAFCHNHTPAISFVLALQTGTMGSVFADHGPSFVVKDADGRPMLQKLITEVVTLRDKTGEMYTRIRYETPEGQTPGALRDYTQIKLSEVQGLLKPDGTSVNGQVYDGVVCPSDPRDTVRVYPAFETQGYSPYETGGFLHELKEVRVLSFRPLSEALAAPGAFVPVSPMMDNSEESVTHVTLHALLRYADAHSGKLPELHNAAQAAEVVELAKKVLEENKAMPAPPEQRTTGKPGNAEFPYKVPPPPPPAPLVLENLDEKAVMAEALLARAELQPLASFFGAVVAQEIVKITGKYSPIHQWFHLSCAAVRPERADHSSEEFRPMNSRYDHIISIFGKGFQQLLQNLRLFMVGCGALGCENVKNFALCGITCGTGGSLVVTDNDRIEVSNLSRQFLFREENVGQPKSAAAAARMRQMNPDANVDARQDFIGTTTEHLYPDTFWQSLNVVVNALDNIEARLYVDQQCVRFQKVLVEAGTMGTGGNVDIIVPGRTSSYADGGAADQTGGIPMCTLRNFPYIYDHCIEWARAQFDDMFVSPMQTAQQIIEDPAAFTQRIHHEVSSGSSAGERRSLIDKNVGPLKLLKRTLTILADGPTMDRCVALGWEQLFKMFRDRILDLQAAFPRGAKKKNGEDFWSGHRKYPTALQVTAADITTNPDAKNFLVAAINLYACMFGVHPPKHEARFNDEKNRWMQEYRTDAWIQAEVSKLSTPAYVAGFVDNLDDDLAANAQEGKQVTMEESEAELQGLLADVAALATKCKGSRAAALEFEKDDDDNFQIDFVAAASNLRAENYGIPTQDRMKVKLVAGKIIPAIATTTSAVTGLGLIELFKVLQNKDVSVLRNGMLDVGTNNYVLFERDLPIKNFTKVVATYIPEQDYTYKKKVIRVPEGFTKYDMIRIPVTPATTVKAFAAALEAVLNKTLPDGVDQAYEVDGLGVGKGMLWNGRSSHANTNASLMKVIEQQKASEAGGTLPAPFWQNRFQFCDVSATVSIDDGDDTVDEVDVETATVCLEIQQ

[3] = molecular target: T2, Aspartate--tRNA(Asp/Asn) ligase (Mycobacterium tuberculosis (strain ATCC 25618 / H37Rv)) (UniProt P9WFW3); assay: Assay for Asp RNA synthetase-1 from Mycobacterium tuberculosis; type: functional; details: 30 µM; also: in the data most compounds retested in dose-response had high values
T2 sequence (whole entry): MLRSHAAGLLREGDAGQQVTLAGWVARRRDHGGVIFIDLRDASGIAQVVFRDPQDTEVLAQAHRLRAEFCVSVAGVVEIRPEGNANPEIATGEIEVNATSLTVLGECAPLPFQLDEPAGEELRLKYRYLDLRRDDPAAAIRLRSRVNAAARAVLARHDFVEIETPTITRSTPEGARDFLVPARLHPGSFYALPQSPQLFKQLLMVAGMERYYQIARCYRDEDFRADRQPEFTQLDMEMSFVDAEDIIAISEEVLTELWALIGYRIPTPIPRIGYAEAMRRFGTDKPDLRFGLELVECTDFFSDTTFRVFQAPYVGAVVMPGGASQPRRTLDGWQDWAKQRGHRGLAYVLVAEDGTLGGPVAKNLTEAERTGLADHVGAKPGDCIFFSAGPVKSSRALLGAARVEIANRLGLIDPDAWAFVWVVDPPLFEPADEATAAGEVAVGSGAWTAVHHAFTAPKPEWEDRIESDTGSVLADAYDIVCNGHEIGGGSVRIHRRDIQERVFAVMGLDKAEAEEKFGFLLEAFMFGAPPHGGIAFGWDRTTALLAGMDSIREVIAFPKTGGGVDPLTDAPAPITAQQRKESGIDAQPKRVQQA

[4] = molecular target: AMP-activated protein kinase, AMPK (Homo sapiens) (UniProt P54646+O43741+P54619+Q9UGJ0+Q9Y478+Q13131+Q9UGI9); assay: AMP-dependent Kinase enzyme assay. An in vitro enzyme assay that detects ADP turnover that is directly proportional to AMPK activity. This uses naive AMPK that is activated during the assay with MK-8722; type: functional; details: 30 µM
[5] = molecular target: Sialic acid-binding Ig-like lectin 9 (Homo sapiens) (UniProt Q9Y336); assay: Hs-Siglec9 ALPHAscreen SOP 20170721; details: 10 µM
Trypanosoma cruzi = assay: Trypanosoma cruzi phosphomannomutase and mannose-1-phosphate guanylyltransferase assay; type: functional; details: 10 µM
[6] = molecular target: T3, Arginase-2, mitochondrial (Homo sapiens) (UniProt P78540); assay: in vitro enzyme assay to detect the production of urea directly proportional to the activity of Arginase II; type: functional; details: 33.3 µM; also: in the data most compounds retested in dose-response had high values
T3 sequence (whole entry): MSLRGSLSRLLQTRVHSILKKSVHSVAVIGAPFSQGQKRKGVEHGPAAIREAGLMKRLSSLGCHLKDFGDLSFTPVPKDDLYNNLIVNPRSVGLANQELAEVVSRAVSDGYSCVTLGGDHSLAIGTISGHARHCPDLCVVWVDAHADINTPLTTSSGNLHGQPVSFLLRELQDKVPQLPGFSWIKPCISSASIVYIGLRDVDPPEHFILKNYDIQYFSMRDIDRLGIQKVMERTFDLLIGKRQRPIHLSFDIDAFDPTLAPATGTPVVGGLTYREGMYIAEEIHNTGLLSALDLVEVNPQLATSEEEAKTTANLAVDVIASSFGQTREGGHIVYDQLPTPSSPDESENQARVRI

[7] = molecular target: T4, Proteasome subunit beta (Trypanosoma cruzi) (UniProt O96673); assay: Trypanosoma cruzi proteasome chymotrypsin-like activity (TcProtChymo) assay.; also: in the data most compounds retested in dose-response had high values; type: functional; details: 9.37 µM
T4 sequence (whole entry): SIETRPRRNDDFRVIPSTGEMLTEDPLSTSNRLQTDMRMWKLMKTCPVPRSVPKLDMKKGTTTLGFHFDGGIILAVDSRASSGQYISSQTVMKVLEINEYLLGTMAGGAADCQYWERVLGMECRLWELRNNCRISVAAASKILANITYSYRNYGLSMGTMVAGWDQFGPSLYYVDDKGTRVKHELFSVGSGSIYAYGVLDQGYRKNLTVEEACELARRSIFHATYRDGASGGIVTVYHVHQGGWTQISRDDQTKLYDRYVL

Homo sapiens = species on record: Homo sapiens; assay: To identify inhibition of the IFN signalling (Jak-Stat) pathway via expression of an eGFP reporter gene under the control of an IFN-stimulated response element (ISRE) containing MxA promoter.; type: functional; details: 30 µM
[8] = molecular target: T5, Tyrosyl-tRNA synthetase, putative (Trypanosoma cruzi (strain CL Brener)) (UniProt Q4DSP6); assay: Trypanosoma cruzi tyrosyl tRNA synthetase (TcYRS) _High Tyrosine SOP; type: functional; details: 30 µM; also: in the data most compounds retested in dose-response had high values
T5 sequence (whole entry): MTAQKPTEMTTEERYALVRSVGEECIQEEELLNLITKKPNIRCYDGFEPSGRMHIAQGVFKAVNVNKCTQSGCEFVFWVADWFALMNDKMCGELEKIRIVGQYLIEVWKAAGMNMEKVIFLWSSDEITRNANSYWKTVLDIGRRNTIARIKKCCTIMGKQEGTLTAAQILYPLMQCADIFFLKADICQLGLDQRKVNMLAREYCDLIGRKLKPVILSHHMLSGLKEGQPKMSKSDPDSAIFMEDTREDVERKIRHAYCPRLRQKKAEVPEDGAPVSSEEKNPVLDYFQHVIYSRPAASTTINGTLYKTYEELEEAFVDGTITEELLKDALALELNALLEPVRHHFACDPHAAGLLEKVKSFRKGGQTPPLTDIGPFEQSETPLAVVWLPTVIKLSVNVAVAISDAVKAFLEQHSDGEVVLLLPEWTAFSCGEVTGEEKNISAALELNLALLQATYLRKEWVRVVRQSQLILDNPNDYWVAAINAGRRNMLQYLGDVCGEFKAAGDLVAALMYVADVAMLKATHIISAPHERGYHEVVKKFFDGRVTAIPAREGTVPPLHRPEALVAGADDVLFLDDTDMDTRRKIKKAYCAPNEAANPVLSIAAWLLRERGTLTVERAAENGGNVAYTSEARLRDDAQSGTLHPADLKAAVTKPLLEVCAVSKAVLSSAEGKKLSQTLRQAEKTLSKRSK

[9] = molecular target: T5, Tyrosyl-tRNA synthetase, putative (Trypanosoma cruzi (strain CL Brener)); assay: Trypanosoma cruzi tyrosyl tRNA synthetase (TcYRS) SOP; type: functional; details: 30 µM
[10] = molecular target: Chromo domain-containing protein 1 (Saccharomyces cerevisiae (strain ATCC 204508 / S288c) (Baker's yeast)) (UniProt P32657); assay: ScCHD-1 Enzyme Inhibition Assay; type: functional; details: 30 µM; also: in the data most compounds retested in dose-response had high values
[11] = molecular target: Shiga toxin 2 (Escherichia coli O157:H7) (UniProt P09385+P09386); assay: E. coli 0.157:H7 Shiga Toxin SOP - stx2 screening assay; type: functional; details: 30 µM

Chain of Chromo domain-containing protein 1 (Saccharomyces cerevisiae (strain ATCC 204508 / S288c) (Baker's yeast)) (P32657 whole entry, the tested form may be a part): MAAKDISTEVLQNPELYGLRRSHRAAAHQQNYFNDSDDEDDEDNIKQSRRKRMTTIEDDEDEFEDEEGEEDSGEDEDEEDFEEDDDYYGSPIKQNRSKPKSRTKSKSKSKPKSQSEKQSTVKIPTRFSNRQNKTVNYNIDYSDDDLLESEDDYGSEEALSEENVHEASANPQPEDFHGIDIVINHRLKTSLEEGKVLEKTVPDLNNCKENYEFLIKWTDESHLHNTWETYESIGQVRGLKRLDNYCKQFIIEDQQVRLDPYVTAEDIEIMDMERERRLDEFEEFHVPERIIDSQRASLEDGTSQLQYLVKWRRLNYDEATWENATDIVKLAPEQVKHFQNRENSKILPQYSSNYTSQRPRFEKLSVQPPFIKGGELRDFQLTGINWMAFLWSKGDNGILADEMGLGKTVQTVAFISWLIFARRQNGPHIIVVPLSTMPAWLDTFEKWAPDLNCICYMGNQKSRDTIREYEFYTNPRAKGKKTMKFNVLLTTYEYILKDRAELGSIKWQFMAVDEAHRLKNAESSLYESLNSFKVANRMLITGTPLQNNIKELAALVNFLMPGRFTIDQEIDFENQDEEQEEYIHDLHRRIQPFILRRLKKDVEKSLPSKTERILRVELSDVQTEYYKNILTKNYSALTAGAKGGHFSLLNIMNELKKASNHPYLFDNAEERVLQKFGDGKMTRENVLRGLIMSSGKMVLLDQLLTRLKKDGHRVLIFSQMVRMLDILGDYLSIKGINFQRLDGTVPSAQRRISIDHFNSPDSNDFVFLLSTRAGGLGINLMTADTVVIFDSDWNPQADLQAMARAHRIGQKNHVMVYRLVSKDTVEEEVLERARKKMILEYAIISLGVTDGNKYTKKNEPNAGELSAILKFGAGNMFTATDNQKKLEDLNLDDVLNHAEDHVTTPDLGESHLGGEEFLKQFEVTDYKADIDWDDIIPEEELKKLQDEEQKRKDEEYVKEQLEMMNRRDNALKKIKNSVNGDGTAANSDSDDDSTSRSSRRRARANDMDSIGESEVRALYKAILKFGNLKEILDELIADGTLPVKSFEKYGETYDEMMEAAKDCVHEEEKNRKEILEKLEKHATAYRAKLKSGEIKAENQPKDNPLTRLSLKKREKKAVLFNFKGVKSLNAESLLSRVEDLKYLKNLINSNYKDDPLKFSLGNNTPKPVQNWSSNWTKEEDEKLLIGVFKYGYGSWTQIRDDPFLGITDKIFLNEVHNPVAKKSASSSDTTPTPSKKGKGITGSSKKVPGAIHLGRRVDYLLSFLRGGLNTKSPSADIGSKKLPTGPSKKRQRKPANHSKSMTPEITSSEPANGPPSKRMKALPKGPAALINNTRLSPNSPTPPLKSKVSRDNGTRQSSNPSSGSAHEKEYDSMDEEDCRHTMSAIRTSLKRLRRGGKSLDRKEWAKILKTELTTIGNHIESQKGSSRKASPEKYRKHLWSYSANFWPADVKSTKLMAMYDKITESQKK
Chain of Sialic acid-binding Ig-like lectin 9 (Homo sapiens) (Q9Y336 whole entry): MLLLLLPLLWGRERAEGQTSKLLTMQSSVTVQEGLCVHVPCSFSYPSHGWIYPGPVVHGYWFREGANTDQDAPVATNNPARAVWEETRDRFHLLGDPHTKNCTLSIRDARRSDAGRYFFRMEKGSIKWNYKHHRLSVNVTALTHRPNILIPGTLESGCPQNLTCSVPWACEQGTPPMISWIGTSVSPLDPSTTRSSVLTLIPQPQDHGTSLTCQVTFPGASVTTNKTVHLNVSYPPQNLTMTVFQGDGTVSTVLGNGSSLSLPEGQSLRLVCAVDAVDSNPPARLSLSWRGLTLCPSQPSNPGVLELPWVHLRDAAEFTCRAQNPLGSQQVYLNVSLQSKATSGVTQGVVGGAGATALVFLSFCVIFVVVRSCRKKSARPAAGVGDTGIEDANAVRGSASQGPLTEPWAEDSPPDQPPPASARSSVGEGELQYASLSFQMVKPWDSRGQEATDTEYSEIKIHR
Chain of Protein translocase subunit SecA (Escherichia coli (strain K12)) (P10408 whole entry): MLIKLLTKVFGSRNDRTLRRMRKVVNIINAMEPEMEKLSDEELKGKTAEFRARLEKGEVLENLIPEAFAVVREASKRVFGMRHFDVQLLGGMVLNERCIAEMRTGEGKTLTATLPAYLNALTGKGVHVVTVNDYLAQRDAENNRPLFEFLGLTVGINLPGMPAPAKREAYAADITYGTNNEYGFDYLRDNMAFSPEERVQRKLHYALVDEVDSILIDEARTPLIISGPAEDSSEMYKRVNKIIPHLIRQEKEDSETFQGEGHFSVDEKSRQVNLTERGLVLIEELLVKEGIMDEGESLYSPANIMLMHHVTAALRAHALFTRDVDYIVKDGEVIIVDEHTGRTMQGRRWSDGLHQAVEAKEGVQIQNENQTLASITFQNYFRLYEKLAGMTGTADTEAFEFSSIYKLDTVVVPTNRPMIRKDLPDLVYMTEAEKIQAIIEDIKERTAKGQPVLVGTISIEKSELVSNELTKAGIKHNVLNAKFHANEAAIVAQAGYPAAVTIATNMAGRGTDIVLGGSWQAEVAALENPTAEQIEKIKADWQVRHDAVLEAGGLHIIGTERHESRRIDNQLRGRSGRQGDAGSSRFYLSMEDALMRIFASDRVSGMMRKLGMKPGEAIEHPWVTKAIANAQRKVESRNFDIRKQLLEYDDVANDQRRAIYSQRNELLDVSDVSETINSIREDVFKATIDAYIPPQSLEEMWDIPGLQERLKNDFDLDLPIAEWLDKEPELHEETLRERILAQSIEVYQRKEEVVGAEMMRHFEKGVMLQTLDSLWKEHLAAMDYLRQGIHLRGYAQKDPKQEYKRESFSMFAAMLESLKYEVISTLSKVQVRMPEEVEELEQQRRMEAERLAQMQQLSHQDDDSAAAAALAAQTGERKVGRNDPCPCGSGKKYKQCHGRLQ

| Structure (SMILES) | Percent Effect [1] | Percent Effect [2] | Percent Effect [3] | Percent Effect [4] | Percent Effect [5] | Percent Effect (Trypanosoma cruzi) | Percent Effect [6] | Percent Effect [7] | Percent Effect (Homo sapiens) | Percent Effect [8] | Percent Effect [9] | Percent Effect [10] | Percent Effect [11] |
| --- | --- | --- | --- | --- | --- | --- | --- | --- | --- | --- | --- | --- | --- |
| CNCCc1nc2cc(Cl)ccc2[nH]1 | -7.19% | 0% | 0.126% | 1.26% | -5.75% | -7.11% | -3.65% | 5.58% | 5.87% | -4.92% | -6.17% | 0.639% | – |
| CCc1noc(C(C)N2CCNCC2)n1 (stereo unspecified) | -5.07% | 5.33% | -11.9% | – | 0.232% | -0.602% | -2.22% | 13.3% | -0.55% | 2.63% | 2.56% | -9.82% | 6.76% |
| O=C(C1CC(=O)N(c2ccccc2Br)C1)N1CCC2(CC1)OCCO2 (stereo unspecified) | -3.76% | -10.7% | 2.47% | -5.79% | -2.82% | -3.21% | 2.6% | 11.2% | 0.465% | 1.64% | 8.64% | -2.41% | – |
| O=C([C@H]1C[C@H]2OCC[C@H]2N(Cc2cccnc2)C1)N1CCCO1 | -1.59% | 10.8% | 5.55% | 3.09% | -7.38% | -0.489% | 20.1% | 27.7% | 14.1% | 13% | 15.4% | 3.21% | -7.24% |
| CC[C@H]1N(C)CCC[C@]12CCC(=O)N2Cc1ccncc1 | -1.96% | 32.5% | 0.228% | – | 0.456% | 1.69% | -1.83% | 14.3% | 16.7% | 7.73% | 10% | -8.84% | -15.6% |
